Data on 16 compounds can be found in PubChem BioAssay (NCATS).

Records with an inconclusive call do not appear. A call without a number means that no potency is given here. Activity calls are given as the source filed them. The call rests on the fitted dose curve; in most records, active means well fitted cell-killing curve with a large enough effect; inconclusive means small, poorly fitted or top-dose-only effect; inactive means flat fitted curve, though single readings scatter.

This test in a line: qHTS of pediatric cancer cell lines to identify multiple opportunities for drug repurposing: Primary screen for Rh18 cells (AID 1347102). Further: nearly all actives have a fitted effect of over 65% in size. Conditions: Rh18 rhabdomyosarcoma viability, CellTiter-Glo luminescence, 48 h; series mostly up to 46 µM. The procedure, abridged:
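Viability after 48 h compound treatment at 37C, 500-1,000 cells/well, read as ATP luminescence with CellTiter-Glo. Primary screens used 11-point (MIPE, 0.78 nM-46 µM) or 8-point (NPC, 0.59 nM-46 µM) final concentrations; follow-up screens used 11-point dilutions.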
On to `CN(C)[C@@H]1C(=O)C(C(=O)NCN2CCCC2)=C(O)[C@@]2(O)C(=O)C3=C(O)c4c(O)cccc4[C@@](C)(O)C3C[C@@H]12` (stereo partly specified), for which the Potency result was “inactive”.

`CCCCCCCCCCCCOCCO`: the Potency entry was “inactive”.

Regarding `CC(=O)SCC(CC(=O)c1ccc(C)cc1)C(=O)O` (stereo unspecified), the Potency result was “inactive”.

With `O=C(O)c1ccccc1Nc1cccc(C(F)(F)F)c1`, the Potency result is “inactive”.

With `CCOc1ccc2nc(S(N)(=O)=O)sc2c1`, the Potency result was “inactive”.

In the case of `Cc1c(Nc2ncccc2C(=O)O)cccc1C(F)(F)F`, the Potency entry is “inactive”.

Take `O=C(/C=C/c1ccccc1)NCCO`: the Potency entry is “inactive”.

On to `CCCCCCOc1ccccc1C(N)=O`, for which the Potency result was “inactive”.

For `CCOC(=O)c1ccccc1O`, the Potency entry is “inactive”.

As for `COc1cc2c3cc1Oc1cc(ccc1O)C[C@@H]1c4c(cc(OC)c(O)c4Oc4ccc(cc4)C[C@@H]3N(C)CC2)CC[N+]1(C)C`, the Potency entry was “inactive”.

`O=C(O)Cc1ccc2c(c1)C(=O)c1ccccc1CO2`: the Potency result is “inactive”.

As to `Cc1c(N)c(=O)n(-c2ccccc2)n1C`, the Potency entry is “inactive”.

With `Clc1ccccc1-c1nc(-c2ccncc2)no1`, the Potency entry is “inactive”.

Take `CC(C)(C)c1nnc(NS(=O)(=O)c2ccc(N)cc2)s1`: the Potency entry was “inactive”.

For the compound `CN1CCN(c2cc3c(nn2)Oc2ccccc2N3C)CC1`, the Potency entry is “inactive”.

In the case of `CC(C)OC(=O)c1cc(C(=O)OC(C)C)cc([N+](=O)[O-])c1`, the Potency entry was “inactive”.
